# Compound activity from PubChem BioAssay.
# Only some compounds are listed: those with a hit (about 10% of all), similar ones and a draw of the others.
# MCF10A rereplic – inducers of DNA re-replication in MCF 10A breast cells; hit rate 2.9% among 350,000; MCF 10A DNA re-replication, Hoechst nuclear intensity, 48 h; Potency, µM (titrated, usually from 46.1 µM), for inactives: top-dose activity, positive = re-replication, usual class: activators; further: % of control where 0% means no effect; nearly all actives have a fitted effect of over 50% in size
# ELG1 DNA repair – blocks ELG1-dependent DNA repair in HEK293T cells | HEK293T ELG1-luciferase reporter, luminescence, 16 h; DNA damage induced by 5-fluorouridine | Potency, µM (highest dose often 46.1 µM), for inactives: top-dose activity change, negative = inhibition, most hits filed as inhibitors | hit rate 2.3% among 330,000; further: on the % scale 0 is the no-effect control and ±100 the full control effect; nearly all actives have a fitted effect of over 55% in size
#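 Reporter activity after DNA damage by 5-fluorouridine is monitored. Compound-treated cells incubate 16 hr at 37 °C, then ONE-Glo is added for 30 min before luminescence reading.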
# SW480 rereplic – DNA re-replication induction in SW480 cells | SW480 DNA re-replication, Hoechst DNA content imaging, 48 h | Potency, µM (highest dose often 46.1 µM), without a hit: at the top dose re-replication activation, usual class: activators | hit rate 1.8% among 340,000 | AID 624297; further: % of control where 0% means no effect; nearly all actives have a fitted effect of over 55% in size
#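 Hoechst fluorescence of nuclei (405 nm excitation, 500-530 nm emission) measured by plate-scanning imager after 48 hr compound exposure at 37 C; re-replication scored as increased number of nuclei with elevated intensity.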
# RORgamma inh – blocks mouse ROR gamma transcriptional activity; hit rate 5.4% among 310,000; Drosophila S2 Gal4-RORgamma UAS-luciferase reporter, 20 h; P51450; Potency, µM (top dose mostly 53.6 µM), for the others: top-dose activity change, negative = inhibition, most hits filed as inhibitors; further: on the % scale 0 is the no-effect control and ±100 the full control effect; nearly all actives have a fitted effect of over 60% in size
# Target sequence (P51450 whole entry, looked up, the tested form may be a part): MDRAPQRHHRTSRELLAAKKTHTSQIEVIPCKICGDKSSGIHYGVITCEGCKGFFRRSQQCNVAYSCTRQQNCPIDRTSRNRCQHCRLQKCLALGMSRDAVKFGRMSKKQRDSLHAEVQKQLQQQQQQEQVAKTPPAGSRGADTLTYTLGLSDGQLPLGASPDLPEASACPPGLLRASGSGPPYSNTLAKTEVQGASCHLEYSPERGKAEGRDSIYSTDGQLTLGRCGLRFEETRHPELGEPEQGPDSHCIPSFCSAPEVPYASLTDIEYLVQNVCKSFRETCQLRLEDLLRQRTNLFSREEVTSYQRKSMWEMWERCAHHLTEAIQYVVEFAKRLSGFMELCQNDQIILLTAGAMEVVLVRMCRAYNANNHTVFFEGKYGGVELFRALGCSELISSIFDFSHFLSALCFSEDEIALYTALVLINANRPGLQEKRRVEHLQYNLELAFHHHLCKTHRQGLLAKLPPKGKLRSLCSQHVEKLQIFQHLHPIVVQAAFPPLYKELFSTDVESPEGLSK
#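 Drosophila S2 cells stably expressing Gal4-DBD/mouse RORγ fusion under metallothionein promoter plus UAS-luciferase; compound 1 h, then 700 uM CuSO4 induction for 20 h at ambient temperature; inhibition read as reduced luminescence.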
# Gal4-VP16 FLuc – counter-screen for ROR gamma inhibitors: Gal4-VP16 reporter | Drosophila S2 Gal4-VP16 UAS-luciferase, luminescence, 20 h | Potency, µM (series often up to 53.6 µM), inactives show at the highest dose activity, negative = inhibition, hits mostly inhibitors | hit rate 3.5% among 310,000;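 further: Gal4-VP16 expression switched on by copper sulfate through the metallothionein promoter; on the % scale 0 is the no-effect control and ±100 the full control effect; nearly all actives have a fitted effect of over 50% in size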
# * = called active by the depositor; ? = inconclusive; / = no result given; [ ] = dose if it differs, or a comment. The call rests on the fitted dose curve; in most records, active means well fitted curve in the direction sought with a large enough effect; inconclusive means small, poorly fitted or top-dose-only effect, or another doubt; inactive means no such curve, though single readings can be large; an effect the other way counts as inactive or inconclusive. Potency means the concentration at half of the fitted maximal effect.
SMILES,MCF10A rereplic,ELG1 DNA repair,SW480 rereplic,RORgamma inh,Gal4-VP16 FLuc
CC(=O)Nc1nonc1-c1nc2ccccc2n1Cc1ccccc1,?,?,?,12.7%,4.0%
CC(=O)N(NC(=O)c1ccccc1Cl)C1CC(=O)N(c2ccc(C)cc2)C1=O (stereo unspecified),16.4µM*,9.7%,18.0%,2.9%,-6.8%
Cc1c(C(=O)NN2CCCCC2)nn(-c2ccc(Cl)cc2Cl)c1-c1ccc(Cl)cc1,13.3µM*,/,4.1%,24.3%[10 µM],-13.4%
S=C(NCC1(c2ccccc2)CCCC1)Nc1ccccc1,-8.2%,?,-3.1%,1.58µM*,6.31µM*
Fc1ccc2nc(Nc3nc4cc5c(cc4s3)OCO5)sc2c1,?,?,0.0%,8.91µM*,?
O=S(=O)(O)c1ccc(O)cc1,-2.3%,/,-4.3%,4.2%[10 µM],5.8%
COc1cccc(C2=NNC(=NCc3ccccc3)SC2)c1,21.3%,15.2%,14.1%,8.91µM*,5.4%
O=C(Nc1nc(-c2nc3ccccc3s2)cs1)C1CC1,9.5%,?,?,5.62µM*,?
CCOc1cc(/C=N/NC(=O)c2ccncc2)cc(Cl)c1OS(C)(=O)=O,22.9%,14.6µM*,12.7%,44.0%,-1.2%
O=C(NCc1ccccc1)c1ccc(/C=N/O)nc1,5.2%,-1.0%,-24.6%,5.01µM*,2.3%
NNC(=O)c1ccc(Cn2cc(Br)c(N)n2)cc1,-0.7%,14.3%,-18.6%,7.0%,-8.5%
Cc1nc2ccccc2c(=O)n1NC(=O)c1cccc([N+](=O)[O-])c1,-3.5%,-11.1%,-3.2%,-23.0%,-0.6%
CCOc1ccc(NC(=O)CN(C)C(=O)c2ccccc2SCc2c(C)noc2C)cc1OCC,12.4%,-28.0%,-4.4%,/,/
O=C(Nc1cccc([N+](=O)[O-])c1)c1ccc2ccccc2c1O,?,?,19.0%,-30.7%,2.82µM*
Cc1cc(C)n(-c2ccc(C(=O)Nc3ccc(S(=O)(=O)N(C)C)cc3)cc2)n1,?,?,-3.5%,?,-6.3%
O=C(O)c1ccccc1O[C@@H]1O[C@H](C(=O)O)[C@@H](O)[C@H](O)[C@H]1O,/,/,/,5.8%,-3.3%
Cc1ccnc(NC(=O)C(Cc2ccccc2)NC(=O)c2ccccc2)c1 (stereo unspecified),-6.1%,-5.1%,-3.6%,/,/
CN(C)S(=O)(=O)c1cccc(NC(=O)C2Cc3ccccc3CN2C(=O)c2ccco2)c1 (stereo unspecified),-5.4%,4.3%,4.9%,3.4%,?
O=C(N/N=C/C=C/c1cccc([N+](=O)[O-])c1)c1ccncc1,0.9%,0.9%,7.5%,7.08µM*,?
CCCCCn1c(=O)[nH]c2cc(C(=O)N3CCN(C(=O)OCC)CC3)ccc2c1=O,4.3%,-15.2%,2.0%,7.4%,6.6%
C=CCNC(=O)NC(=S)c1ccccc1,5.5%,?,?,12.6µM*,?
Fc1cccc(NC(=S)NCc2ccc(Cl)cc2)c1,22.8%,-5.8%,-32.8%,6.31µM*,17.8µM*
CCN=C1NN=C(c2cc(C)n(Cc3ccco3)c2C)CS1,9.3%,?,/,0.282µM*,?
COc1cccc(CN(Cc2ccco2)S(=O)(=O)c2ccc(S(=O)(=O)NCc3ccccc3)cc2)c1OC,4.0%,11.6µM*,-1.0%,-9.5%,-1.0%
CC(=O)Nc1ccc(NC(C)=C(C#N)C#N)cc1,-0.9%,15.8%,-4.1%,-14.5%,-12.6%
CCCCCn1c(CN(C)Cc2ccccc2)nc2c1c(=O)n(C)c(=O)n2C,?,18.4µM*,4.6%,-6.1%,-18.0%
O=C(CN1CCN(c2ccccn2)CC1)Nc1ccc([N+](=O)[O-])cc1C(=O)Nc1ccccc1F,27.3%,11.6µM*,1.7%,-24.9%,-3.4%
Cc1cc(C)cc(-n2ncc3c2CCCC3NC(=O)CCCn2cncn2)c1 (stereo unspecified),0.0%,/,-1.5%,/,/
S=C(CN1CCCC1=S)NCCc1ccccc1,0.1%,?,1.5%,7.94µM*,?
COc1ccccc1NC(=O)CSc1nnc(-c2ccc(C)cc2)o1,4.9%,?,-1.0%,2.8%,19.4%
